Records with an inconclusive call do not appear. Entries that show only a call come without a potency. Activity calls are given as the source filed them. Calls follow the shape of the dose curve; as a rule, active = well fitted inhibition curve with a large enough effect; inconclusive = small, poorly fitted or top-dose-only effect; inactive = no such curve, though single readings can be large or run the other way.
Experiments:
[1] = test system: Zika virus NS2B-NS3 protease (unlinked complex); assay: Primary screen GU Rhodamine qHTS for Zika virus inhibitors: Unlinked NS2B-NS3 protease assay (AID 1347159); conditions: Recombinant ZIKV NS2B-NS3 protease, Rhodamine110 substrate fluorescence; series mostly up to 107 µM; also: nearly all actives have a fitted effect of over 60% in size
In short: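 Noncovalent NS2B hydrophilic domain/NS3 protease complex (25 nM final) in 10 mM Tris-HCl pH 8.0, 0.01% Tween 20, preincubated 15 min with compounds (up to 114 microM), then 1.5 microM Rhodamine110 substrate. Fluorescence change over 15 min fitted to 4-parameter Hill.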

[2] = test system: Zika virus NS2B-NS3 protease (linked construct); assay: Primary screen NINDS Rhodamine qHTS for Zika virus inhibitors (AID 1347160); conditions: purified NS2B-NS3 protease, Rhodamine110 substrate fluorescence; series mostly up to 57.1 µM; also: nearly all actives have a fitted effect of over 55% in size
In short: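 Purified NS2B-NS3 protease with the NS2B hydrophilic domain joined by a flexible linker (25 nM) in 10 mM Tris-HCl pH 8.0, 0.01% Tween 20, preincubated 15 min at RT with compound; Rhodamine110 peptide substrate 1.5 µM; fluorescence change over 15 min; 4-parameter Hill fit.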

| SMILES | Potency [1] | Potency [2] |
| --- | --- | --- |
| CC1(C)CC[C@]2(CO[C@@H]3O[C@H](CO)[C@@H](O)[C@H](O)[C@H]3O)[C@@H](O)C[C@]3(C)C(=CCC4[C@@]5(C)CC[C@H](O[C@@H]6O[C@H](CO[C@@H]7O[C@H](CO[C@@H]8OC[C@@H](O)[C@H](O)[C@H]8O)[C@@H](O)[C@H](O)[C@H]7O)[C@@H](O)[C@H](O)[C@H]6O)C(C)(C)C5CC[C@]43C)[C@@H]2C1 (stereo not given in full) | inactive | inactive |
| CC1CC(=O)C2=C(CCC3(O)C(O)c4c(O)cccc4C(=O)C23O)C1 (stereo not given) | inactive | inactive |
| COc1ccc(-c2ccc3c(N4CCOCC4)nc(N4CC(C)OC(C)C4)nc3n2)cc1CO (stereo not given) | inactive | inactive |
| C[C@H]1CC(=O)Nc2cccc(-c3cnn(C(C)(C)C)c3)c2N1 | inactive | inactive |
| Cc1cc(Cl)ccc1COc1ccnn1-c1cc(C(=O)O)ccn1 | inactive | inactive |
| Cc1cc(O)cc(O[C@@H]2O[C@H](CO)[C@@H](O)[C@H](O)[C@H]2O)c1 | inactive | inactive |
| C[C@H](NC(c1cccc(C[P+](=O)O)c1)[C@H](C)O)c1ccc(Cl)c(Cl)c1 (stereo not given in full) | inactive | inactive |
| COc1cccc2cc3c(c(O[C@@H]4O[C@H](CO[C@@H]5O[C@H](CO)[C@@H](O)[C@H](O)[C@H]5O)[C@@H](O)[C@H](O)[C@H]4O)c12)C(C)OC3=O (stereo not given in full) | inactive | inactive |
| CC(=O)OC1C[C@]2(C)C(O)CC(C)=C[C@H](OC(=O)c3ccc(O)cc3)C2[C@]1(O)C(C)C (stereo not given in full) | inactive | inactive |
| CC1(CCOC2OC(CO)C(O)C(O)C2O)CCC23OC2(C1)C(O)CC1C(C)(C(=O)O)CCCC13C (stereo not given) | inactive | inactive |

— PubChem BioAssay (NCATS)
